This passage reports AC50 and outcome results from PubChem BioAssay (EPA / NIEHS).

Read-out in test [1]: Monokine induced gamma interferon (MIG), CXCL9 (gene 4283)
As to the kind of experiment: BSK_hDFCGF_MIG: BioMAP Diversity Plus: hDFCGF Assay for Monokine induced gamma interferon (MIG) Biomarker Activity (AID 2283063). The conditions noted are these: primary human foreskin fibroblasts; actives raise or lower the signal. In outline: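 Human primary foreskin fibroblasts in the hDFCGF system, exposed to test chemical for 24 h; MIG measured by ELISA. Bidirectional curve fitting against DMSO negative control as activity baseline.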

Read-out in test [2]: Matrix Metallopeptidase 1 (MMP1), MMP1 (gene 4312)
As to the kind of experiment: BSK_hDFCGF_MMP1: BioMAP Diversity Plus: hDFCGF Assay for Matrix Metallopeptidase 1 (MMP1) Biomarker Activity (AID 2283064). The conditions noted are these: primary human foreskin fibroblasts; actives raise or lower the signal. In outline: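 ELISA read-out of MMP1 from human foreskin fibroblasts (primary skin cells), 24 h post-dose. Gain or loss of signal was fitted bidirectionally versus DMSO negative control; cytotoxicity was checked by SRB in parallel cultures.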

Read-out in test [3]: Vascular cell adhesion molecule 1 (VCAM1), VCAM1 (gene 7412)
Nature of the test: BSK_hDFCGF_VCAM1: BioMAP Diversity Plus: hDFCGF Assay for Vascular cell adhesion molecule 1 (VCAM1) Biomarker Activity (AID 2283065).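 On AC50: VCAM-1 protein level quantified by ELISA after 24 h chemical exposure.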 The settings on record: primary human foreskin fibroblasts; actives raise or lower the signal. In outline:
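ELISA readout of VCAM-1 on human dermal fibroblast primary cultures, 24 h after chemical exposure. Gain or loss of signal fitted in both directions against DMSO baseline.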

Read-out in test [4]: Plasminogen activator inhibitor-1 (PAI1), SERPINE1 (gene 5054)
As to the kind of experiment: BSK_hDFCGF_PAI1: BioMAP Diversity Plus: hDFCGF Assay for Plasminogen activator inhibitor-1 (PAI1) Biomarker Activity (AID 2283066). The conditions noted are these: primary human foreskin fibroblasts; actives raise or lower the signal. In outline: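 PAI-1 levels in human dermal foreskin fibroblasts were quantified by ELISA 24 h after dosing, with gain or loss analysed against DMSO. Overt cytotoxicity was checked by sulforhodamine B total-protein staining in parallel cultures.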

Read-out in test [5]: Intercellular Adhesion Molecule 1 (ICAM1), ICAM1 (gene 3383)
Nature of the test: BSK_KF3CT_ICAM1: BioMAP Diversity Plus: KF3CT Assay for Intercellular Adhesion Molecule 1 (ICAM1) Biomarker Activity (AID 2283067). The conditions noted are these: primary human keratinocytes with fibroblasts; actives raise or lower the signal. In outline: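 Cell-surface ICAM-1 was measured by ELISA 24 h after dosing primary human skin keratinocytes co-cultured with fibroblasts. Parallel SRB staining tracked overt cytotoxicity. Gain or loss of signal was fitted relative to DMSO.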

A short description of test [6]: BSK_KF3CT_SRB: Viability Assessment in the BioMAP Diversity Plus: KF3CT Assay (AID 2283069).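 Further: read 24 h after compound addition.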 The settings on record: primary human keratinocytes with fibroblasts. In outline:
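SRB read-out at 560 nm (0.1% stain, TCA-fixed cells) gauges overt cytotoxicity in a human skin keratinocyte–fibroblast co-culture 24 h post-dosing. Signal change was fitted bidirectionally relative to DMSO control.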

Read-out in test [7]: Interleukin-1 alpha (IL1a), IL1A (gene 3552)
As to the kind of experiment: BSK_KF3CT_IL1a: BioMAP Diversity Plus: KF3CT Assay for Interleukin-1 alpha (IL1a) Biomarker Activity (AID 2283070). The settings on record: primary human keratinocytes with fibroblasts; actives raise or lower the signal. In outline: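 Primary skin co-culture (keratinocytes, foreskin fibroblasts), 24 h exposure; ELISA for IL-1a; bidirectional curve fit vs DMSO.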

Read-out in test [8]: TIMP metallopeptidase inhibitor 2 (TIMP2), TIMP2 (gene 7077)
Nature of the test: BSK_KF3CT_TIMP2: BioMAP Diversity Plus: KF3CT Assay for TIMP metallopeptidase inhibitor 2 (TIMP2) Biomarker Activity (AID 2283071). The conditions noted are these: primary human keratinocytes with fibroblasts; actives raise or lower the signal. In outline: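 TIMP-2 measured by ELISA at 24 h in human keratinocyte/fibroblast primary co-cultures exposed to chemicals. Both increases and decreases were fitted against DMSO. Parallel cultures were stained with SRB for total protein as an overt-cytotoxicity check.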

Read-out in test [9]: Transforming growth factor beta 1 (TGFb1), TGFB1 (gene 7040)
Nature of the test: BSK_KF3CT_TGFb1: BioMAP Diversity Plus: KF3CT Assay for Transforming growth factor beta 1 (TGFb1) Biomarker Activity (AID 2283072). The settings on record: primary human keratinocytes with fibroblasts; actives raise or lower the signal. In outline: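 ELISA quantifies TGF-b1 at 24 h post-dose in a primary human skin co-culture of keratinocytes and fibroblasts, with gain or loss judged against DMSO. Parallel SRB total-protein staining flags overt cytotoxicity.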

Activity calls are given as the source filed them. How the source made its calls: active means hit-call score of the fitted dose curve at least 0.9, where 1 is the maximum; inactive means score below 0.9.

`CCCCCCCCCCCC[N+](C)(C)C`: the AC50 is 30.6 µM (active) in [1]; 4.94 µM (active) in [2]; 15.4 µM (active) in test [3]; 20 µM (active) in test [4]; 33.9 µM (active) in [6]; 32.5 µM (active) in test [7]. Besides, the figures for the AC50 in test [8] and in test [9] were 27.8 µM (active) and 26.6 µM (active), respectively. In test [5], the outcome was inactive.
For `Cc1ncc(CO)c(CO)c1O`, the result in test [1], in [2], in test [3], in [4], in test [5] and in test [6] was inactive. In addition, the outcome in test [7] and in test [8] was inactive.
On to `CC[C@@H]1C[C@H](N(Cc2cc(C(F)(F)F)cc(C(F)(F)F)c2)C(C)=O)c2cc(C(F)(F)F)ccc2N1C(=O)OC(C)C`, for which the result in [1], in test [2], in test [3], in test [4], in [5] and in test [6] was inactive. Besides, the outcome in test [8] was inactive.
As for `CC(O)CC(C)(C)O` (configuration not stated), the outcome in [1], in test [2], in test [3], in [4], in test [5] and in test [6] was inactive. In addition, the result in [7], in test [8] and in test [9] was inactive.
For the molecule `COc1ccc2cc(S(=O)(=O)N[C@H](CC(=O)N[C@H](Cc3ccc(CN4[C@H](C)CCC[C@@H]4C)cc3)C(=O)N(C)C(C)C)c3ccc4c(c3)OCO4)ccc2c1`, the AC50 is 33.3 µM (active) in [1]; 31.5 µM (active) in test [2]; 32.1 µM (active) in [3]; 26 µM (active) in [4]; 31.7 µM (active) in test [6]; 27.6 µM (active) in [8]. Further, the result in test [5] and in test [7] was inactive.
Turning to `CCCCCCCCCCCCO`, the half-maximal activity concentration (AC50) was 33.3 µM (active) in test [1]; 31 µM (active) in test [2]; 25.8 µM (active) in [3]; 29.7 µM (active) in [4]; 32.7 µM (active) in [5]; 32.8 µM (active) in [6]. Moreover, the AC50 is 30 µM (active) in [8] and 30.9 µM (active) in test [9].
As for `O=C1CCC(C2CCCCC2)CC1`, the result in test [1], in [5], in test [6], in test [7] and in [8] was inactive. The AC50 in [2] was 33.3 µM (active); in test [3], 31.6 µM (active); in [4] it was 31.7 µM (active).
As to `CC/C(=C(/CC)c1ccc(O)cc1)c1ccc(O)cc1`, the AC50 is 28.1 µM (active) in [1]; 28.6 µM (active) in test [2]; 13.6 µM (active) in [3]; 20 µM (active) in [4]; 31.8 µM (active) in test [5]; 25.3 µM (active) in test [6]. Moreover, the figures for the AC50 in test [8] and in test [9] were 29.1 µM (active) and 5.87 µM (active), respectively.
For `CCCCCCCCOc1ccc(C(=O)c2ccccc2)c(O)c1`, the result in test [1], in test [2], in test [3], in test [4], in test [5] and in test [6] was inactive. In addition, the outcome in [7], in [8] and in test [9] was inactive.
Take `Clc1cc(Cl)c2c(c1)N=C1CCCCCN1C2`: the outcome in test [1], in test [2], in test [3], in [4], in test [5] and in test [6] was inactive. Further, the outcome in test [7], in [8] and in test [9] was inactive.
In the case of `CN(C)c1ccc(C(=C2C=CC(=[N+](C)C)C=C2)c2ccc(N(C)C)cc2)cc1`, the AC50 in [1] was 5.26 µM (active); in test [2], 5.45 µM (active); in [3], 3.25 µM (active); in test [4] it was 1.54 µM (active); in test [5] it was 10.8 µM (active); in [6], 5.24 µM (active). The AC50 is 2.54 µM (active) in test [7], 1.29 µM (active) in test [8] and 0.595 µM (active) in test [9].
On to `Cc1ccc(C(C)C)cc1`, for which the outcome in test [1], in test [2], in test [3], in test [4], in test [5] and in test [6] was inactive. Moreover, the result in test [8] and in test [9] was inactive.
As to `Cc1cccc2ccccc12`, the result in [1], in [2], in test [3], in [4], in test [5] and in test [6] was inactive. The result in test [8] was inactive.
Turning to `CCCCCCCCCC(=O)O`, the result in test [1], in [2], in test [3], in test [4], in [5] and in [6] was inactive. In addition, in test [8], the result was inactive.
`CC1(C)NC(=O)N(c2ccc([N+](=O)[O-])c(C(F)(F)F)c2)C1=O`: the outcome in test [1], in [2], in [3], in test [4], in test [5] and in test [6] was inactive. Moreover, the outcome in [7], in test [8] and in test [9] was inactive.
As to `Oc1ccccc1`, the outcome in test [1], in [2], in test [3], in test [4], in [5] and in [6] was inactive. Moreover, the result in test [8] was inactive.
Turning to `CN1C(=O)N(c2ccccc2Br)Cc2cnc(Nc3ccc4c(c3)OCC(CO)O4)nc21` (configuration not stated), the half-maximal activity concentration (AC50) in test [1] was 22.2 µM (active); in [2] it was 9.31 µM (active); in test [3], 34.1 µM (active); in [4], 3.21 µM (active); in test [6] it was 16.2 µM (active); in test [7], 10.4 µM (active). The concentration at half-maximal activity (AC50) in test [8] is 13.7 µM (active); in [9] it was 15.3 µM (active). Moreover, the result in test [5] was inactive.
Take `C[C@]12CC[C@@H]3c4ccc(O)cc4CC[C@H]3[C@@H]1CCC2=O`: the result in [1], in test [2], in [3], in [4], in test [5] and in [6] was inactive. Further, the outcome in [8] and in test [9] was inactive.
Consider `CCCCCCCCN(C)CCCCCCCC`, for which the result in test [1], in test [2], in [3], in test [4], in test [5] and in test [6] was inactive. Further, the result in test [7] and in test [8] was inactive.
Consider `CCCCOC(=O)CC(CC(=O)OCCCC)(OC(C)=O)C(=O)OCCCC`, for which the result in [1], in [2], in test [3], in [4], in test [5] and in test [6] was inactive. Further, the outcome in test [8] was inactive.
